Screen size: about 5,500 compounds; about 2,000 (36%) were called active. Inconclusive results (about 18%) are left out. The list shows a part of the results. Values without a mark were called inactive. Cut-off read from the data, not from the text of the source: active = normalized growth mostly below about 0.91 (no sharp cut-off); inconclusive = no clear call, values can overlap the other calls; inactive = mostly above about 0.92.
Assay: chemical genetic growth profiling, strain panel (AID 1159580);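 note: tested at 20 µM; growth read once vehicle control cultures reached saturation at 30 °C; 1 = growth at the plate median or of vehicle wells; lower values mean less growth of the strain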
Details: S. cerevisiae deletion strains, growth OD

O=c1c(O)c(-c2ccc(O)c(O)c2)oc2c(O)c(O)cc(O)c12
normalized growth (locus YAL021C, strain ccr4, stronger effect = lower value): 0.864 (active)
normalized growth (locus YAL026C, strain drs2, stronger effect = lower value): 0.954
normalized growth (locus YAL030W, strain snc1, stronger effect = lower value): 1
normalized growth (locus YBL061C, strain skt5, stronger effect = lower value): 0.925
normalized growth (locus YBR009C, strain hhf1, stronger effect = lower value): 1.04
normalized growth (locus YBR023C, strain chs3, stronger effect = lower value): 0.929
normalized growth (locus YBR171W, strain sec66, stronger effect = lower value): 1.02
normalized growth (locus YBR231C, strain swc5, stronger effect = lower value): 0.927
normalized growth (locus YBR279W, strain paf1, stronger effect = lower value): 0.994
normalized growth (locus YCL011C, strain gbp2, stronger effect = lower value): 1.01
normalized growth (locus YCL016C, strain dcc1, stronger effect = lower value): 0.991
normalized growth (locus YCL061C, strain MRC1, stronger effect = lower value): 0.989
normalized growth (locus YCL069W, strain vba3, stronger effect = lower value): 1.01
normalized growth (locus YCR088W, strain abp1, stronger effect = lower value): 1.02
normalized growth (locus YDL005C, strain med2, stronger effect = lower value): 1.03
normalized growth (locus YDL040C, strain nat1, stronger effect = lower value): 1.02
normalized growth (locus YDR001C, strain nth1, stronger effect = lower value): 1.02
normalized growth (locus YDR069C, strain doa4, stronger effect = lower value): 0.906
normalized growth (locus YDR137W, strain rgp1, stronger effect = lower value): 1.02
normalized growth (locus YDR159W, strain sac3, stronger effect = lower value): 1.13 [resistant] (active)
normalized growth (locus YDR195W, strain ref2): 1.01
normalized growth (locus YDR297W, strain sur2, stronger effect = lower value): 1
normalized growth (locus YDR334W, strain swr1, stronger effect = lower value): 0.983
normalized growth (locus YDR335W, strain msn5, stronger effect = lower value): 0.994
normalized growth (locus YDR392W, strain spt3, stronger effect = lower value): 1.04
normalized growth (locus YEL003W, strain gim4, stronger effect = lower value): 0.996
normalized growth (locus YEL037C, strain rad23, stronger effect = lower value): 0.987
normalized growth (locus YEL061C, strain CIN8 (second series), stronger effect = lower value): 1.01
normalized growth (locus YER015W, strain faa2, stronger effect = lower value): 0.98
normalized growth (locus YER016W, strain bim1, stronger effect = lower value): 1.02
normalized growth (locus YER111C, strain swi4, stronger effect = lower value): 0.942
normalized growth (locus YER155C, strain BEM2 (second series), stronger effect = lower value): 0.984
normalized growth (locus YFR010W, strain ubp6, stronger effect = lower value): 0.932
normalized growth (locus YGL167C, strain pmr1, stronger effect = lower value): 1.01
normalized growth (locus YGL173C, strain kem1, stronger effect = lower value): 0.947
normalized growth (locus YGL227W, strain vid30, stronger effect = lower value): 1.03
normalized growth (locus YGL240W, strain doc1, stronger effect = lower value): 1.11
normalized growth (locus YGL253W, strain hxk2, stronger effect = lower value): 1
normalized growth (locus YHR013C, strain ard1, stronger effect = lower value): 0.931
normalized growth (locus YHR027C, strain rpn1, stronger effect = lower value): 0.983
normalized growth (locus YHR030C, strain SLT2, stronger effect = lower value): 1
normalized growth (locus YHR079C, strain IRE1, stronger effect = lower value): 1.02
normalized growth (locus YHR142W, strain chs7, stronger effect = lower value): 0.891
normalized growth (locus YJL092W, strain hpr5, stronger effect = lower value): 1.02
normalized growth (locus YJL095W, strain BCK1 (second series), stronger effect = lower value): 0.993
normalized growth (locus YJL095W, strain BCK1, stronger effect = lower value): 1.02
normalized growth (locus YJL115W, strain asf1, stronger effect = lower value): 1.01
normalized growth (locus YJL129C, strain trk1, stronger effect = lower value): 1.08
normalized growth (locus YJL154C, strain vps35, stronger effect = lower value): 1.02
normalized growth (locus YJL164C, strain tpk1, stronger effect = lower value): 0.959
normalized growth (locus YJL166W, strain qcr8, stronger effect = lower value): 0.995
normalized growth (locus YJL187C, strain SWE1, stronger effect = lower value): 0.997
normalized growth (locus YJR066W, strain TOR1, stronger effect = lower value): 0.967
normalized growth (locus YKL160W, strain elf1, stronger effect = lower value): 0.942
normalized growth (locus YKR026C, strain gcn3, stronger effect = lower value): 1.01
normalized growth (locus YKR091W, strain srl3, stronger effect = lower value): 1.03
normalized growth (locus YLL001W, strain dnm1, stronger effect = lower value): 1.03
normalized growth (locus YLL026W, stronger effect = lower value): 1.02
normalized growth (locus YLL041C, strain sdh2, stronger effect = lower value): 1.01
normalized growth (locus YLR027C, strain aat2, stronger effect = lower value): 0.992
normalized growth (locus YLR113W, strain HOG1, stronger effect = lower value): 1.12
normalized growth (locus YLR221C, strain rsa3, stronger effect = lower value): 0.981
normalized growth (locus YLR258W, strain gsy2, stronger effect = lower value): 1.01
normalized growth (locus YLR262C, strain YPT6 (second series), stronger effect = lower value): 0.919
normalized growth (locus YLR320W, strain mms22, stronger effect = lower value): 1.02
normalized growth (locus YLR342W, strain FKS1, stronger effect = lower value): 0.967
normalized growth (locus YLR357W, strain rsc2, stronger effect = lower value): 0.889
normalized growth (locus YLR370C, strain arc18, stronger effect = lower value): 0.938
normalized growth (locus YLR384C, strain iki3, stronger effect = lower value): 1.01
normalized growth (locus YML120C, strain ndi1, stronger effect = lower value): 1
normalized growth (locus YMR058W, strain fet3, stronger effect = lower value): 0.921
normalized growth (locus YMR125W, strain sto1, stronger effect = lower value): 1.03
normalized growth (locus YMR129W, stronger effect = lower value): 1.02
normalized growth (locus YMR205C, strain PFK2, stronger effect = lower value): 1.06
normalized growth (locus YMR231W, strain pep5, stronger effect = lower value): 0.999
normalized growth (locus YNL071W, strain lat1, stronger effect = lower value): 1.01
normalized growth (locus YNL183C, strain NPR1, stronger effect = lower value): 0.997
normalized growth (locus YNL209W, strain ssb2, stronger effect = lower value): 0.94
normalized growth (locus YNL248C, strain rpa49, stronger effect = lower value): 1
normalized growth (locus YNL322C, strain KRE1 (second series), stronger effect = lower value): 1.01
normalized growth (locus YNR049C, strain mso1, stronger effect = lower value): 1.02
normalized growth (locus YOR001W, strain rrp6, stronger effect = lower value): 0.981
normalized growth (locus YOR070C, strain gyp1, stronger effect = lower value): 1.01
normalized growth (locus YOR080W, strain dia2, stronger effect = lower value): 1.01
normalized growth (locus YOR083W, strain WHI5, stronger effect = lower value): 0.931
normalized growth (locus YOR106W, strain vam3, stronger effect = lower value): 0.872
normalized growth (locus YOR231W, strain MKK1, stronger effect = lower value): 1.03
normalized growth (locus YOR265W, strain rbl2, stronger effect = lower value): 1
normalized growth (locus YOR270C, strain vph1, stronger effect = lower value): 0.948
normalized growth (locus YOR290C, strain snf2, stronger effect = lower value): 0.962
normalized growth (locus YPL051W, strain arl3, stronger effect = lower value): 0.92
normalized growth (locus YPL078C, strain atp4, stronger effect = lower value): 0.963
normalized growth (locus YPL106C, strain sse1, stronger effect = lower value): 1
normalized growth (locus YPL240C, strain hsp82, stronger effect = lower value): 0.994
normalized growth (locus YPL256C, strain CLN2, stronger effect = lower value): 1.04
